Test [1] is described as follows: qHTS assay for small molecule agonists of the p53 signaling pathway (AID 651631; calls by dose curve; further: nearly all actives have a fitted effect of over 15% in size). The method, boiled down: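 Stably transfected HCT-116 cells (beta-lactamase behind p53 response elements) get compounds after a 5 h settling period; 16 h later at 37 °C, FRET substrate is loaded and fluorescence read after 2 h.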
In general terms: Quantitative high-throughput screening tests each substance at several concentrations.

Test [2] is described as follows: qHTS assay for small molecules that induce genotoxicity in human embryonic kidney cells expressing luciferase-tagged ATAD5 - cell viability (AID 651634; calls by dose curve; further: nearly all actives have a fitted effect of over 25% in size; further: potency means the concentration at half of the fitted maximal effect). The method in brief:
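Cells (HEK293T, luciferase-tagged ATAD5) are seeded at 2,000 per well, dosed with compound or DMSO vehicle, and incubated 15.5 hr at 37C and 5% CO2. CellTiter-Fluor is added for 30 min before fluorescence is measured.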

Test [3] can be described thus: qHTS assay for small molecule disruptors of the mitochondrial membrane potential (AID 720635). Further: potency means the concentration at half of the fitted maximal effect. The method, boiled down:
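HepG2 cells (2,000/well) attached overnight at 37C, then took compound for 1 hr at 37C, 5% CO2. Mito-MPS dye was added for 30 min; fluorescence was read at 490/535 nm (monomers) and 540/590 nm (aggregates).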

The nature of test [4]: qHTS assay to test for compound auto fluorescence at 590 nm (red) in HepG2 cells (AID 720674). The method, boiled down: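 Rose Bengal sodium served as the red fluorophore standard. HepG2 monolayers (overnight attachment, MEM with 10% FBS) were exposed to test compounds for 1 hr at 37 C and read at Ex 540/Em 590 nm.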
Test [5] can be described thus: qHTS assay to test for compound auto fluorescence at 535 nm (green) in HEK293 cells (AID 720680). Further: potency means the concentration at half of the fitted maximal effect.
Test [6] in a line: qHTS assay to test for compound auto fluorescence at 590 nm (red) in HEK293 cell free culture (AID 720683). The method in brief:
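Tox21 10K library compounds were pinned into cell-free DMEM with 10% FBS and fluorescence was read at excitation 540 nm. Activity is expressed as Rose Bengal sodium equivalency.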

For test [7], the target named is Glucocorticoid receptor (Homo sapiens) (UniProt P04150). In words: qHTS assay to identify small molecule agonists of the glucocorticoid receptor (GR) signaling pathway (AID 720691; active means well fitted activation curve with a large enough effect in the signal ratio in the repeat runs, not every such curve was filed as active; inconclusive means weak or mixed curves, or effect the other way; inactive means no such curve, though single readings can be large or run the other way; the % refers to the signal ratio; further: potency means the concentration at half of the fitted maximal effect). The method in brief:
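Steps: seed GR-bla HeLa cells, incubate 4 h at 37 C/5% CO2; pin-transfer DMSO-dissolved compounds; incubate 18 h at 37 C; add LiveBLAzer B/G FRET substrate; after 2 h at room temperature, measure fluorescence.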

Test [8] can be described thus: qHTS assay to identify small molecule antagonists of the glucocorticoid receptor (GR) signaling pathway - cell viability counter screen (AID 720693). Further: nearly all actives have a fitted effect of over 55% in size. Further: potency means the concentration at half of the fitted maximal effect.
A short description of test [9]: qHTS assay for identifying genotoxic compounds that show differential cytotoxicity against isogenic chicken DT40 cell lines with known DNA damage response pathways - Rev3 mutant cell line (AID 743014). Further: nearly all actives have a fitted effect of over 55% in size. Further: potency means the concentration at half of the fitted maximal effect.
Test [10] is described as follows: qHTS assay to identify small molecule antagonists of the thyroid receptor (TR) signaling pathway - cell viability counter screen (AID 743064). Further: nearly all actives have a fitted effect of over 50% in size. Further: potency means the concentration at half of the fitted maximal effect. The method, boiled down:
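Counter screen for cytotoxicity: compound plus T3 (1 nM final) on GH3.TRE-Luc cells, 23.5 h at 37 °C, then fluorescence viability readout with CellTiter-Fluor.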

A short description of test [11]: qHTS assay to identify small molecule antagonists of the thyroid receptor (TR) signaling pathway (AID 743065). Further: nearly all actives have a fitted effect of over 55% in size. Further: potency means the concentration at half of the fitted maximal effect. The method in brief:
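GH3.TRE-Luc rat pituitary cells carrying two TR response elements driving luciferase were plated for 4 h, given compound plus 1 nM T3 (final), and incubated 23.5 h at 37 C. ONE-Glo luminescence measured reporter inhibition; CellTiter-Fluor fluorescence tracked cytotoxicity.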

Test [12] deals with thyroid hormone receptor (rat, GH3 cells). In words: qHTS assay to identify small molecule agonists of the thyroid receptor (TR) signaling pathway (AID 743066; calls by dose curve).
Test [13] concerns the target Estrogen receptor (Homo sapiens) (UniProt P03372). Nature of the test: qHTS assay to identify small molecule agonists of the estrogen receptor alpha (ER-alpha) signaling pathway (AID 743075; calls by dose curve;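 further: HEK293 GripTite cells with ER-alpha and UAS-driven beta-lactamase reporter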).
The target is the same in test [14]. In words: qHTS assay to identify small molecule agonists of the estrogen receptor alpha (ER-alpha) signaling pathway using the BG1 cell line (AID 743079). Further: nearly all actives have a fitted effect of over 20% in size. Further: potency means the concentration at half of the fitted maximal effect.
The nature of test [15]: qHTS assay to identify small molecule antagonists of the estrogen receptor alpha (ER-alpha) signaling pathway using the BG1 cell line (AID 743080; calls by dose curve;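 further: BG1 cells stimulated with 17beta-estradiol alongside compound; series mostly up to about 70 µM; nearly all actives have a fitted effect of over 25% in size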). The method in brief: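 Readout is ONE-Glo luminescence, taken 30 min at room temperature after reagent addition, preceded by a CellTiter-Fluor viability read; BG1-Luc-4E2 cells had received compound and 17beta-estradiol for 21.5 h at 37 C.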

Test [16] in a line: qHTS assay to identify small molecule antagonists of the estrogen receptor alpha (ER-alpha) signaling pathway using the BG1 cell line - cell viability counter screen (AID 743081).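 Further: compound given together with 17beta-estradiol as the ER stimulus; series mostly up to about 70 µM; nearly all actives have a fitted effect of over 45% in size.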
Test [17] can be described thus: qHTS assay to identify small molecule that activate the aryl hydrocarbon receptor (AhR) signaling pathway - cell viability counter screen (AID 743086).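 Further: HepG2 liver cells carrying the AhR DRE luciferase reporter; series mostly up to about 70 µM; nearly all actives have a fitted effect of over 45% in size.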 The method in brief:
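HepG2-AhR-luc (HG2L7.5c1) cells, 4000/well, were preincubated 5 h at 37C, exposed to compound in qHTS format for 24 hr at 37C, then given CellTiter-Fluor for 30 min; viability was read as fluorescence in the reporter wells.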

Test [18] concerns the target Peroxisome proliferator-activated receptor gamma (Homo sapiens) (UniProt P37231). Nature of the test: qHTS assay to identify small molecule agonists of the peroxisome proliferator-activated receptor gamma (PPARg) signaling pathway (AID 743094; active means well fitted activation curve with a large enough effect in the signal ratio in the repeat runs, not every such curve was filed as active; inconclusive means weak or mixed curves, or effect the other way; inactive means no such curve, though single readings can be large or run the other way; the % refers to the signal ratio). The method in brief:
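Cells from the PPARg UAS-bla HEK293H line are plated and incubated 5 h at 37C. Compounds in DMSO are pinned in and left 17 h at 37C. LiveBLAzer B/G substrate is then added for 1 h at room temperature before fluorescence is measured.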

Test [19] in a line: qHTS assay to identify small molecule phospholipidosis (PLD) inducers (AID 1259344; active means well fitted curve in the direction sought with a large enough effect; inconclusive means small, poorly fitted or top-dose-only effect, or another doubt; inactive means no such curve, though single readings can be large; an effect the other way counts as inactive or inconclusive). The method, boiled down:
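Cells (HepG2, 900 per well) attach for 4 h, receive LipidTOX Red and compound together, incubate 24 h at 37 C, are fixed 30 min with paraformaldehyde/Hoechst, then imaged at one site per well.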

The target of test [20] is Glucocorticoid receptor (Homo sapiens) (UniProt P04150). Nature of the test: qHTS assay to identify small molecule antagonists of the glucocorticoid receptor (GR) signaling pathway (AID 720692; active means well fitted inhibition curve with a large enough effect in the signal ratio in the repeat runs, not every such curve was filed as active; inconclusive means weak or mixed curves, or effect the other way; inactive means no such curve, though single readings can be large or run the other way; the % refers to the signal ratio). The method in brief:
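Antagonism was scored as loss of dexamethasone-driven (5 nM final) reporter signal in HeLa cells bearing a glucocorticoid response element–beta-lactamase construct, after 18 h compound exposure at 37 C and 2 h FRET substrate loading.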

This is an account of results in PubChem BioAssay (Tox21).

Values without a mark were called inactive. Activity calls are given as the source filed them. Unless noted, the call rests on the fitted dose curve; in most records, active means well fitted curve in the direction sought with a large enough effect in the repeat runs; inconclusive means weak or mixed curves; inactive means no such curve, though single readings can be large; an effect the other way counts as inactive or inconclusive.
On the % scale 0 is the no-effect control and ±100 the full control effect; tags describe the fitted curve by direction and shape or compound fluorescence and quenching.

Peroxisome proliferator-activated receptor gamma (Homo sapiens), sequence (P37231 whole entry, looked up): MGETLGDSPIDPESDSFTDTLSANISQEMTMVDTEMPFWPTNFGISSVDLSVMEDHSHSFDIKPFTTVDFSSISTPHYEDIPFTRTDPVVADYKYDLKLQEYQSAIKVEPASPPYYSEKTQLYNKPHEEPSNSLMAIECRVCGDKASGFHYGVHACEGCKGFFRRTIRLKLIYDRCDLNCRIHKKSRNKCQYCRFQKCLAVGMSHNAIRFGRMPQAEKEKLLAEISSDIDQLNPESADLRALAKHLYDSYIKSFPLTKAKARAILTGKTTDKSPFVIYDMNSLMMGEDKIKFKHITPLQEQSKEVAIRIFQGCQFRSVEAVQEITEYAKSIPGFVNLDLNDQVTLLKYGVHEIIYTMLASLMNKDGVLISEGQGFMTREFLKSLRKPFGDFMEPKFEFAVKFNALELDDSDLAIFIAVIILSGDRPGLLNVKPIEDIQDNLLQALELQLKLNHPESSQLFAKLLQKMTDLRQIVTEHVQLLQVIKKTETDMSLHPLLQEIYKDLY
Estrogen receptor (Homo sapiens), sequence (P03372 whole entry, looked up): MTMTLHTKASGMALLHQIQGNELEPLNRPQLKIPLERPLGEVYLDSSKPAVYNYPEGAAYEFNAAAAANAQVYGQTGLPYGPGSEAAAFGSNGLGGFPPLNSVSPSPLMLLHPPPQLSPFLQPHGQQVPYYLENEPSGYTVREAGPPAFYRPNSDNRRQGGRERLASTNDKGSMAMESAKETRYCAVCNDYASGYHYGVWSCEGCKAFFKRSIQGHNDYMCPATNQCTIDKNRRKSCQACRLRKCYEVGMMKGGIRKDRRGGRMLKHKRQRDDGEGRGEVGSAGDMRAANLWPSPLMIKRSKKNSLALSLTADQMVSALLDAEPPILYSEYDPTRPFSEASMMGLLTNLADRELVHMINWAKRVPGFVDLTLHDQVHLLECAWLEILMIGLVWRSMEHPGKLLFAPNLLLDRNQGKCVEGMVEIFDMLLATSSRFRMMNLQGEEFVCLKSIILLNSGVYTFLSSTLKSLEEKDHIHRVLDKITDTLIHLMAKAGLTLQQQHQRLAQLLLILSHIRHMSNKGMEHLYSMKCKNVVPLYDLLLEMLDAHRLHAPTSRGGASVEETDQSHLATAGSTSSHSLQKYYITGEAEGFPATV
Glucocorticoid receptor (Homo sapiens), sequence (P04150 whole entry, looked up): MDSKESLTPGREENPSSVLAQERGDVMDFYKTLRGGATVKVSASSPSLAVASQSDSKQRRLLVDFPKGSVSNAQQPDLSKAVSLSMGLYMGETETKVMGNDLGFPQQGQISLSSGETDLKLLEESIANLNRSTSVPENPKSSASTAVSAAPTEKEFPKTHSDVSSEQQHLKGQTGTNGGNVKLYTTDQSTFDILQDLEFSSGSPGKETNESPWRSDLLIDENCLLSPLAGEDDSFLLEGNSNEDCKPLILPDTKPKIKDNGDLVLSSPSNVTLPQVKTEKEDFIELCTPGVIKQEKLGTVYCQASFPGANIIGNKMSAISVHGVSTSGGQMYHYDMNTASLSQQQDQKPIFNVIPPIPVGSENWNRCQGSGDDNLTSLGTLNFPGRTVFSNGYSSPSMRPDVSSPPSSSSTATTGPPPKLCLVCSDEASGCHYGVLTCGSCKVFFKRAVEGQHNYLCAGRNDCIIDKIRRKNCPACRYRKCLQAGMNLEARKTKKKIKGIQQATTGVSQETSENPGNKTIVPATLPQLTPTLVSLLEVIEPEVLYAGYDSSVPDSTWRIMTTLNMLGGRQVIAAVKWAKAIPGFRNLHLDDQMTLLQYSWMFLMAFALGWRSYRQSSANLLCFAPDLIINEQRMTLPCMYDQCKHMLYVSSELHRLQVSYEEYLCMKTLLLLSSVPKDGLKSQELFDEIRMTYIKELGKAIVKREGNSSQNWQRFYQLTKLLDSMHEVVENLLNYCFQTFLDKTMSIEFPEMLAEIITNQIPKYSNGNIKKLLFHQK

As for `CC(N)Cc1ccc2c(c1)OCO2` (configuration not stated), the Potency result in test [1], in test [2], in [3], in [5], in [7] and in test [8] was “inactive” each time. In addition, the Potency result in test [9], in test [10], in test [11], in [12], in [13] and in test [14] was “inactive” each time. The Potency entry in test [15], in test [16], in test [17] and in test [18] was “inactive” each time. The outcome in test [4] and in test [6] was inactive. Further, the PLD induction in [19] is -3.76% [at 1.53 µM].
For `COc1cc(C[C@H](C)N)c(OC)cc1C`, the Potency result in [2], in test [5], in test [7], in test [20], in test [8] and in test [10] was “inactive” in each case. Besides, the Potency entry in test [12], in test [13], in test [14], in test [15], in [17] and in test [18] was “inactive” throughout. The Potency entry in test [19] is “inactive”. The compound was classed as inactive in [4] and in test [6].
As to `CC(=O)[C@@]1(O)CC[C@H]2[C@@H]3CCC4=CC(=O)CC[C@]4(C)C3(F)[C@@H](O)C[C@@]21C` (some centres not stated), the Potency result in test [1], in test [2], in test [3], in test [5], in [8] and in test [10] was “inactive” in each case. Besides, the Potency entry in test [11], in [12], in test [13], in [14], in [16] and in [17] was “inactive” in each case. The Potency result in test [18] and in [19] was “inactive” in each case. Moreover, the compound was classed as inactive in test [4] and in test [6]. Besides, the Potency in test [7] is 0.19 µM [inconclusive] (active).
`O=C1C[C@@H]2OCC=C3CN4CC[C@]56c7ccccc7N1[C@H]5[C@H]2[C@H]3C[C@H]46` (tested in a mixture with another compound): the Potency result in [1], in test [2], in test [3], in test [5], in test [8] and in test [9] was “inactive” in each case. In addition, the Potency entry in test [10], in test [11], in [12], in test [16] and in test [19] was “inactive” in each case. Besides, the call in test [4] was inactive.
As to `C/C=C(\CC)C(=O)NC(N)=O`, the Potency result in test [1], in test [2], in test [3], in test [5], in [7] and in [20] was “inactive” throughout. Also, the Potency result in test [9], in test [10], in [11], in test [12], in test [13] and in test [15] was “inactive” each time. In addition, the Potency result in [16], in test [18] and in test [19] was “inactive” in each case. Further, the compound was classed as inactive in test [4]. Also, in test [14], the Potency was 29.8 µM (active).
As for `CCC/C=C/C=C/C(=O)O[C@H]1/C(=C/C(=O)OC)C[C@H]2C[C@H]([C@@H](C)O)OC(=O)C[C@H](O)C[C@@H]3C[C@H](OC(C)=O)C(C)(C)[C@](O)(C[C@@H]4C/C(=C/C(=O)OC)C[C@H](/C=C/C(C)(C)[C@]1(O)O2)O4)O3`, the Potency entry in [2], in test [20], in [12], in test [15], in test [16] and in [17] was “inactive” throughout. In addition, the Potency entry in test [18] and in test [19] was “inactive” throughout. The Potency in test [3] is 0.0038 µM (active); in test [9] it was 0.0038 µM (active); in [10] it was 10.6 µM (active); in test [11], 9.44 µM (active).
For `CN(C)CCCCCCN(C)C` (tested in a mixture with another compound), the Potency result in [2], in test [3], in test [5], in test [7], in test [20] and in test [8] was “inactive” each time. Further, the Potency entry in [9], in test [10], in [11], in test [12], in test [16] and in [17] was “inactive” each time. Also, the Potency entry in test [19] was “inactive”. In [6], the call was inactive.
As for `COC(=O)[C@@H]1[C@H]2CC[C@@H](C[C@H]1OC(=O)c1ccccc1)N2C`, the Potency result in [1], in test [2], in test [3], in [5], in [8] and in test [9] was “inactive” each time. The Potency entry in test [10], in test [11], in test [12], in test [13], in test [14] and in [15] was “inactive” in each case. In addition, the Potency entry in [16], in test [18] and in [19] was “inactive” each time. In test [6], the call was inactive.
Take `O=C1OC2(c3cc(Br)c(O)cc3Oc3c2cc(Br)c(O)[c]3[Hg])c2ccccc21` (configuration not stated): the Potency entry in test [1], in test [2], in test [7], in test [20], in test [10] and in [13] was “inactive” each time. The Potency result in [14], in [15], in test [17], in test [18] and in [19] was “inactive” in each case. Further, the Potency was 10 µM [fluorescent] (active) in [5] and 11.4 µM (active) in test [9].
Regarding `C[C@]12CC[C@H](O)C[C@H]1CC[C@@H]1[C@@H]2CC[C@]2(C)[C@@H](c3ccc(=O)oc3)C[C@H]3O[C@]132`, the Potency in test [2] is 2.11 µM (active); in test [3], 2.66 µM (active); in test [8], 2.68 µM (active); in [9] it was 13.3 µM (active); in test [14], 0.944 µM (active). Moreover, the compound was classed as inactive in test [4] and in test [6]. Also, the Potency entry in [5], in [7], in test [10], in [12], in test [13] and in [16] was “inactive” each time. Moreover, the Potency result in test [17] and in [19] was “inactive” throughout.
Consider `C[C@@H](N)C(=O)c1ccccc1`, for which the Potency result in [2], in test [3], in test [5], in test [7], in [20] and in [9] was “inactive” in each case. Also, the Potency entry in test [10], in test [11], in test [12], in [13], in test [14] and in test [15] was “inactive” each time. The Potency entry in [16], in test [17], in test [18] and in test [19] was “inactive” in each case. Besides, the compound was called inactive in test [4].
